# Assay results as given in the supplement of paper PMC11732987, “Enantioselective OTUD7B fragment discovery through chemoproteomics screening and high-throughput optimisation” (Communications Chemistry, 2025).
# Unmarked numbers belong to inactive results.
# Columns and labels:
# Test in all cases: log2 ratio of Biotin-Ahx-Ub-VS probe labelling (fragment/DMSO); higher = less target engagement (more negative = stronger competition), active = hit call of the paper (q ≤ 0.05, log2 ratio ≤ -1)
# Details in all cases: compound concentration: 200 uM; treatment time: 3 h
# OTUD6B = target: T1, OTUD6B (UniProt Q8N6M0)
# T1 sequence (whole entry): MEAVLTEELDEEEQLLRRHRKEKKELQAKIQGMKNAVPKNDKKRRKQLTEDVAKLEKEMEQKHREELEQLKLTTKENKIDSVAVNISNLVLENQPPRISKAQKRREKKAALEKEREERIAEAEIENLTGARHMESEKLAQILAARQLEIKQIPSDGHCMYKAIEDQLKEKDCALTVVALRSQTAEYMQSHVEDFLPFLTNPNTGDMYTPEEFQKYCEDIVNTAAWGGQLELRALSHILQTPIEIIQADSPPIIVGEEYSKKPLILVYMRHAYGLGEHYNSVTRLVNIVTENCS
# How it was run: (§1)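 HEK293T lysate in Tris/CHAPS/IGEPAL buffer with protease inhibitors (495 µg per sample) was given fragment at 200 µM or vehicle for 3 h, in triplicate. It then received Biotin-Ahx-Ub-VS at 0.5 µM final for 1 h. Labelled DUBs were NeutrAvidin-enriched, digested with LysC and trypsin, and run by diaPASEF LC-MS/MS. Values are average log2 fragment/vehicle ratios by unpaired t-test on global-median-normalised Spectronaut quantities of proteins with ≥2 unique peptides.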
# OTUD7B = target: T2, OTUD7B (UniProt Q6GQQ9)
# T2 sequence (whole entry): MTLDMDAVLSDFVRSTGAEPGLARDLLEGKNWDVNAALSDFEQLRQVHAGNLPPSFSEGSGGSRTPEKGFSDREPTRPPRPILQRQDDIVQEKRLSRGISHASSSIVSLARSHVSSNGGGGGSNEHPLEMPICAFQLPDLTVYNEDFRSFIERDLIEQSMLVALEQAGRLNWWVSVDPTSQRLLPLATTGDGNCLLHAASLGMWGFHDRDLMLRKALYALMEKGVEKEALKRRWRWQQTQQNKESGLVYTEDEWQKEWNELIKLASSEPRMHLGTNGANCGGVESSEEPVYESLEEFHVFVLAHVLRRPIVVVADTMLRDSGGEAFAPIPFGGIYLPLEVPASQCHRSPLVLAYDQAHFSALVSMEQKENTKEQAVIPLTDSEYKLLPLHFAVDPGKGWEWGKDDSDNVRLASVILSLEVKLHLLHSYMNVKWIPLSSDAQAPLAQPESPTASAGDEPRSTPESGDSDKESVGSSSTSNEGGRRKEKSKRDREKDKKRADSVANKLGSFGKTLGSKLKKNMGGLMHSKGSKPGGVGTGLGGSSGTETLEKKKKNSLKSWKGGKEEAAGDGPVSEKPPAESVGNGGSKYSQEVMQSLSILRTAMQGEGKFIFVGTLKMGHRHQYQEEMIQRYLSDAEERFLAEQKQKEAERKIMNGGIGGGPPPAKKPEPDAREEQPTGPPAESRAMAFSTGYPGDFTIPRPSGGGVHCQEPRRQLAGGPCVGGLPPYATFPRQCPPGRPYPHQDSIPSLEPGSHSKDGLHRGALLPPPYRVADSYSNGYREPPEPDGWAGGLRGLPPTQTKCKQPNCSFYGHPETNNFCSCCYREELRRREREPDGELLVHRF
# How it was run: as §1
# PRPF8 = PRPF8 (UniProt Q6P2Q9)
# How it was run: as §1
# PSMD7 = target: T3, PSMD7 (UniProt P51665)
# T3 sequence (whole entry): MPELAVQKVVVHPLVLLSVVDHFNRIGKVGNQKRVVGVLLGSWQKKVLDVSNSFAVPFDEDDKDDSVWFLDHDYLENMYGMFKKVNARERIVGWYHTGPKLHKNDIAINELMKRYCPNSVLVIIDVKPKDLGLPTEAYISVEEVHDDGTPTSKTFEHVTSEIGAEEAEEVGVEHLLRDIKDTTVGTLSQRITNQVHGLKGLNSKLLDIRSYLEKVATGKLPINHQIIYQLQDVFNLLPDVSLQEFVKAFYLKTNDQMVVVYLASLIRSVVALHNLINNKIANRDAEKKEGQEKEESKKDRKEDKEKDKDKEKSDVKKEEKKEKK
# How it was run: as §1
# UCHL1 = UCHL1 (UniProt P09936)
# Chain of UCHL1 (P09936 whole entry, looked up): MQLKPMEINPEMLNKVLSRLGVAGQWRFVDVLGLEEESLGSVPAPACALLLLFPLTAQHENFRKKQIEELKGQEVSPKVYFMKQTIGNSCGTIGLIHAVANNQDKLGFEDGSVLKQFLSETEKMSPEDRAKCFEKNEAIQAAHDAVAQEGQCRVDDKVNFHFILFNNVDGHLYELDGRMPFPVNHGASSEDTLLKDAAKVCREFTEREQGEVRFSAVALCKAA
# How it was run: as §1
# UCHL3 = target: T4, UCHL3 (UniProt P15374)
# T4 sequence (whole entry): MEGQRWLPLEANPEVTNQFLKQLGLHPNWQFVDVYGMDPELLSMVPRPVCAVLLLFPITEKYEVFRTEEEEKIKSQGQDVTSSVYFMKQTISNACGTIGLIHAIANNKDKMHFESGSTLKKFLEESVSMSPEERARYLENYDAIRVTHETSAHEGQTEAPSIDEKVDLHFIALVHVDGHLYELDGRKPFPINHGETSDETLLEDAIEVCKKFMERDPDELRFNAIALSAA
# How it was run: as §1
# UCHL5 = target: T5, UCHL5 (UniProt Q9Y5K5)
# T5 sequence (whole entry): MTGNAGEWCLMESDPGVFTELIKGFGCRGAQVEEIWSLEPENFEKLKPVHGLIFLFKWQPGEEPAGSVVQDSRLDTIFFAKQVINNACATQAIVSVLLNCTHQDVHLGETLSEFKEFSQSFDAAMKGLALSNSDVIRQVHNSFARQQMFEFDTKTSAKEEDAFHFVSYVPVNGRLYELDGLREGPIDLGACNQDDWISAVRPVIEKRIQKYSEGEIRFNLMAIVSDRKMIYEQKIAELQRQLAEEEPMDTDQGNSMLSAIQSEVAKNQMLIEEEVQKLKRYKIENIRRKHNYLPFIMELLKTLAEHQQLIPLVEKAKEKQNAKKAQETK
# How it was run: as §1
# USP10 = USP10 (UniProt Q14694)
# Chain of USP10 (Q14694 whole entry): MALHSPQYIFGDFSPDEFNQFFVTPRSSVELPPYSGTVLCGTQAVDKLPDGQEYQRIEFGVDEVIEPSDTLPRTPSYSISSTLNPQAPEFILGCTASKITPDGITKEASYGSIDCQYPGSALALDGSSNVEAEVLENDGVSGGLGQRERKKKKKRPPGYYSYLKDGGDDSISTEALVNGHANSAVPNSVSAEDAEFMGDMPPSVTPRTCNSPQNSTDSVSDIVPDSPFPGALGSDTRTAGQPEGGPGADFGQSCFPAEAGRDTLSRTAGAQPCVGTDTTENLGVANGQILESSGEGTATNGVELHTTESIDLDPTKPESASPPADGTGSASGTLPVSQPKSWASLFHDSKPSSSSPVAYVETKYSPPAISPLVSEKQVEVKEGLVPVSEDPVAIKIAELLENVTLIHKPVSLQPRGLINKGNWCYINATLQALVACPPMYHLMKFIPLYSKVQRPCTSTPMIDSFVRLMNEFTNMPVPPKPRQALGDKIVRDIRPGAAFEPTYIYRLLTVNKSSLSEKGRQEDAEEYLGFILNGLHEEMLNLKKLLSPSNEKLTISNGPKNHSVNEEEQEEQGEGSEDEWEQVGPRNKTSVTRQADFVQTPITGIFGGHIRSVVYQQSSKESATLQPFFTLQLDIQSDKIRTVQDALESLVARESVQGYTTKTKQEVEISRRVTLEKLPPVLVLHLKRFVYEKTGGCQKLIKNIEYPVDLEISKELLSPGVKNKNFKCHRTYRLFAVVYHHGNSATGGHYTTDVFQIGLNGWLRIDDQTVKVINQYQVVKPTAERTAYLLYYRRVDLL
# How it was run: as §1
# USP15 = target: T6, USP15 (UniProt Q9Y4E8)
# T6 sequence (whole entry): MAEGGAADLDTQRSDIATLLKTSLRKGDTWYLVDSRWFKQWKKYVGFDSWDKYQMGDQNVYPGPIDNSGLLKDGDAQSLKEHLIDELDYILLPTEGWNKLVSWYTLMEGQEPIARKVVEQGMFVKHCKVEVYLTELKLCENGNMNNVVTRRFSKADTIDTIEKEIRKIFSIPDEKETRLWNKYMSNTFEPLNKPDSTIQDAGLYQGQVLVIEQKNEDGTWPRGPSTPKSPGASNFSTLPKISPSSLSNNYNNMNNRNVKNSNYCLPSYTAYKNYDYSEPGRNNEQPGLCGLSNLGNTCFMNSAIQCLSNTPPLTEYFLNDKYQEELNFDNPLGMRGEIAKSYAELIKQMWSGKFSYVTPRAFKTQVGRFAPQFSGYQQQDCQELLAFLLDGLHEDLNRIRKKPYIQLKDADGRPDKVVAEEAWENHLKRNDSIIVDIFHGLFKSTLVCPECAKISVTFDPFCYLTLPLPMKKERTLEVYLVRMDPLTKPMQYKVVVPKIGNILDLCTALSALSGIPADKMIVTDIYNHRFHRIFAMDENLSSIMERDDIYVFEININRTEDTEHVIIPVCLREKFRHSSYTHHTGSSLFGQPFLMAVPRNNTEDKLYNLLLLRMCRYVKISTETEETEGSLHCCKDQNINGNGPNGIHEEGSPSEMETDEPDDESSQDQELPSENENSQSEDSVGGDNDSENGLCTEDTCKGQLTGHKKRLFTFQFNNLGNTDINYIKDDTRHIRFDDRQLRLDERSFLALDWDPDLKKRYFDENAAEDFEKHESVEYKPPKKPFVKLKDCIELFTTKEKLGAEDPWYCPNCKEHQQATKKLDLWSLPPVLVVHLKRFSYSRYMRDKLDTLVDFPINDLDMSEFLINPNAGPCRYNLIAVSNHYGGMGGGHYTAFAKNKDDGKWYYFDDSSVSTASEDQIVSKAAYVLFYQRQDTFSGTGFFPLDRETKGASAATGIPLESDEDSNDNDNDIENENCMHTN
# How it was run: as §1
# USP16 = USP16 (UniProt Q9Y5T5)
# Chain of USP16 (Q9Y5T5 whole entry, looked up): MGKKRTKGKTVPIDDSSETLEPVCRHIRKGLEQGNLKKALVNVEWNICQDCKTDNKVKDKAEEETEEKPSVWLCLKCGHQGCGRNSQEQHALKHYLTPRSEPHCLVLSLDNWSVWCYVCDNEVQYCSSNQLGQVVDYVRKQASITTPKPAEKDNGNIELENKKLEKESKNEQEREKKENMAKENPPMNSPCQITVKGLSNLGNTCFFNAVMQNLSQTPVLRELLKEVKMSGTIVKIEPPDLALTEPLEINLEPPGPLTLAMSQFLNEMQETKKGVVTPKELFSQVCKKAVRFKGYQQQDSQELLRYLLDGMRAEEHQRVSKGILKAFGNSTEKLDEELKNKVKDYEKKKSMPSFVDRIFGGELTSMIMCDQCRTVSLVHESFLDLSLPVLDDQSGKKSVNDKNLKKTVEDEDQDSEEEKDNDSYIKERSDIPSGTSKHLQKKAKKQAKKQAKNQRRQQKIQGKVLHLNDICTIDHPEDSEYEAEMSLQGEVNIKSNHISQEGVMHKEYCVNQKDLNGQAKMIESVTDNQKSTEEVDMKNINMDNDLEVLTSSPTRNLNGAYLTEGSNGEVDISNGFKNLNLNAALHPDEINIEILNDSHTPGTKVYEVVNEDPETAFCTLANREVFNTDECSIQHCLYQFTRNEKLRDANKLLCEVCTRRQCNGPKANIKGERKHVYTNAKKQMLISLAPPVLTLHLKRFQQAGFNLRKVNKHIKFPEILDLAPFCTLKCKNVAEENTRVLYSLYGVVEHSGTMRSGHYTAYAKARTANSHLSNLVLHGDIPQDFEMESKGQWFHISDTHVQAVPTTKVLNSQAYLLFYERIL
# How it was run: as §1
smiles,measurement,setting,value
O=C(CCl)N1CC2(CCOCC2)C1,log2 ratio of Biotin-Ahx-Ub-VS probe labelling,OTUD6B,-0.202
same,log2 ratio of Biotin-Ahx-Ub-VS probe labelling,OTUD7B,-0.345
same,log2 ratio of Biotin-Ahx-Ub-VS probe labelling,PRPF8,-0.426
same,log2 ratio of Biotin-Ahx-Ub-VS probe labelling,PSMD7,-0.00344
same,log2 ratio of Biotin-Ahx-Ub-VS probe labelling,UCHL1,-1.21 (active)
same,log2 ratio of Biotin-Ahx-Ub-VS probe labelling,UCHL3,0.139
same,log2 ratio of Biotin-Ahx-Ub-VS probe labelling,UCHL5,-0.253
same,log2 ratio of Biotin-Ahx-Ub-VS probe labelling,USP10,-0.483
same,log2 ratio of Biotin-Ahx-Ub-VS probe labelling,USP15,-0.212
same,log2 ratio of Biotin-Ahx-Ub-VS probe labelling,USP16,-0.888
